Screens (PubChem BioAssay)
In the library only some 1.1% were active in any assay of this set; here they are far more common.
Cathepsin G inh – blocks human cathepsin G enzyme activity. P08311. purified enzyme, AMC-tetrapeptide fluorescence, pooled mixtures. inhibition, % at 5 µM (by protocol). 0.2% of 62,000 active. AID 581;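 active = inhibition above 20% in each of the two mixture wells holding the compound; inactive = inhibition of 20% or less in either well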;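 also: 0% = enzyme control without mixture and 100% = blank lacking enzyme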
HePTP inhibitor – human HePTP phosphatase inhibition. P35236. recombinant HePTP phosphatase activity, OD absorbance. inhibition, % at 20 µM. 0.64% of 110,000 active. AID 521; in the data active = inhibition above about 50%;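 also: plate controls were vehicle for no effect and reference inhibitor for full effect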
C1s inh – blocks human complement C1s protease activity; AID 538; 0.16% of 62,000 active; purified C1s, fluorogenic AMC substrate, pooled mixtures; P09871; mean inhibition % of two 10-compound mixtures (active compounds read high), % at 5 µM (by protocol);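 active = inhibition above 20% in each of the two 10-compound mixture wells holding the compound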;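 also: 0% = enzyme wells lacking compound mixture and 100% = no-enzyme blank wells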
FXIa mix inh – blocks human factor XIa in pooled compound mixtures. P03951. purified FXIa, fluorogenic substrate. inhibition, % at 5 µM. 0.19% of 62,000 active;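 also: each value is inhibition by a whole ten-compound pool holding the compound; 0% = enzyme with no mixture and 100% = wells lacking enzyme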
FXIIa inh mix – factor XIIa (human) inhibition, mixture screen | P00748 | inhibition, % at 5 µM | 0.2% of 62,000 active | purified FXIIa, fluorogenic substrate, pooled mixtures;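 also: 0% = enzyme without compound and 100% = no enzyme blank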
BAP1 block – human BAP1 deubiquitinase inhibition; Q92560; recombinant BAP1, Ub-AMC hydrolysis fluorescence kinetic; active compounds read low; calls only at 20 µM; 0.48% of 72,000 active;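 active = activity remaining at or below 50% of control, provided the compound also passes the data quality filters; inactive = the rest, including low values that fail the filters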;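 also: 100% = DMSO wells rate and 0% = substrate alone blank rate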
Target sequence (Q92560 whole entry, looked up): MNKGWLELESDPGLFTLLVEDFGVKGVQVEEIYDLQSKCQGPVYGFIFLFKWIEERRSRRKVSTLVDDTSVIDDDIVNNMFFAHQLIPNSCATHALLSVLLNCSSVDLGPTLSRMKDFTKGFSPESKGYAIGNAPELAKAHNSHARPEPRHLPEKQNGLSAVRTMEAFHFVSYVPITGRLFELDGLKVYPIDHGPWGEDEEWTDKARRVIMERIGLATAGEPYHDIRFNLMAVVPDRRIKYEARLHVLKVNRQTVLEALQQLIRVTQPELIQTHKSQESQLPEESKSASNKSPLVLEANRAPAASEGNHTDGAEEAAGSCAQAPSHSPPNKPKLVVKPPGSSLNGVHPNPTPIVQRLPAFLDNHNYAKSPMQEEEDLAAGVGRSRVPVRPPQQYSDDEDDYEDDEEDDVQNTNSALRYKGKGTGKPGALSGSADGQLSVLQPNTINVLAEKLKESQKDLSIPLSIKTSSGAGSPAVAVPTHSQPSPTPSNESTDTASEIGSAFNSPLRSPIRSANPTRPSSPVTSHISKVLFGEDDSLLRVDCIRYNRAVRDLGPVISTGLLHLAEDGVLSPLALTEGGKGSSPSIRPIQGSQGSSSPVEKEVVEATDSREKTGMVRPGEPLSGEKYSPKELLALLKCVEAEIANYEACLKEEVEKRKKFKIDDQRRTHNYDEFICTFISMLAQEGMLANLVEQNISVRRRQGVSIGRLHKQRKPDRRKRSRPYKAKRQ
* = called active by the depositor; i = inactive; . = not tested or not shown; + = active, no number. Rule as the data show it, unless noted: active = inhibition above about 20% (passing the limit was not always enough); inactive = the rest.

SMILES	Cathepsin G inh	HePTP inhibitor	C1s inh	FXIa mix inh	FXIIa inh mix	BAP1 block
COc1ccc(CN2CCN(C3CCC(C)CC3)CC2)c(OC)c1 (stereo not drawn)	.	7.4	.	.	.	.
Cc1ccc(-c2cc(C(=O)O)c3cc(Br)ccc3n2)o1	.	104.0*	.	.	.	.
Cc1cc(-c2ccccc2)nc2cc(C(=O)Nc3ccc(Cl)cc3)nn12	.	7.9	.	.	.	.
Cc1cc(C)nc(NC(=O)Nc2ccc(Cl)cc2)c1	.	1.7	.	.	.	.
COc1ccc(OC)c(C2C(C(=O)/C=C/c3ccccc3)=C(O)C(=O)N2CCCCCC(=O)O)c1 (stereo not drawn)	.	78.2*	.	.	.	.
O=C(CC1Nc2ccccc2NC1=O)Nc1cccc(C(=O)O)c1 (stereo not drawn)	.	52.2*	.	.	.	.
CC(C)c1ccc(N2C(=O)NC(=O)/C(=C/c3cccc([N+](=O)[O-])c3)C2=O)cc1	.	-3.3	.	.	.	.
O=c1oc(-c2cccc(S(=O)(=O)N3CCOCC3)c2)nc2ccccc12	49.3*	3.8	16.7	3.8	1.7	i
CC(NC(=O)c1ccccc1Cl)c1ccccc1 (stereo not drawn)	.	97.6*	.	.	.	.
CCOc1ccc(N2C(=O)NC(=O)/C(=C\c3ccc(I)o3)C2=O)cc1	.	24.6	.	.	.	.
Cc1ccc(C)c(NC(=O)CSc2nc3ccccc3s2)c1	.	-7.1	.	.	.	.
COc1cccc(-c2cc(C(=O)NCc3cccnc3)c3ccccc3n2)c1	.	-2.9	.	.	.	.
CCOc1ccccc1N1CCN(C(=O)CCc2ccccc2)CC1	.	-2.3	.	.	.	.
COc1ccccc1-c1cc(C(=O)NCc2ccc(F)cc2)no1	.	10.7	44.0	10.9	4.6	i
COc1ccc(-c2nnc3n2N=C(c2ccccc2)CS3)cc1OC	10.2	3.4	11.8	5.2	32.0*	i
O=C1c2ccccc2NC(c2ccc(Cl)cc2)N1Cc1ccccc1 (stereo not drawn)	.	-4.4	.	.	.	.
CCOC(=O)c1c(NC(=O)C2C3CCC(O3)C2C(=O)O)sc2c1CCC(CC)C2 (stereo not drawn)	.	103.0*	.	.	.	.
CCN(CC)S(=O)(=O)c1ccc(NC(=O)c2ccccc2C)cc1	.	-4.4	.	.	.	.
CC(C)COc1ccc(C(=O)NCC2(c3ccccc3)CCCC2)cc1	.	-17.6	.	.	.	.
OC(c1ccc(Br)cc1)C12CN3CN(CN(C3)C1)C2 (stereo not drawn)	.	104.2*	.	.	.	.
CC(/C=N\NC(=O)c1cc(C(C)(C)C)[nH]n1)=C\c1ccccc1	.	7.9	.	.	.	.
O=C1NC(=S)S/C1=C\c1ccc(-c2ccc(Cl)c(C(=O)O)c2)o1	.	101.1*	.	.	.	.
O=C1CSC(=Nc2ccc(O)cc2)N1c1ccc(O)cc1	39.1*	2.0	8.9	34.6	4.1	i
COc1ccc(CCNC(=O)c2cc(-c3ccccc3)on2)cc1OC	8.6	7.2	7.2	7.2	47.3*	i
CC(C)c1ccc(NC(=O)C(=O)NCc2ccco2)cc1	.	-2.8	.	.	.	.
SMILES	Cathepsin G inh	HePTP inhibitor	C1s inh	FXIa mix inh	FXIIa inh mix	BAP1 block
CCc1c(C)sc(NC(=O)c2ccc(OC)cc2)c1C(N)=O	.	-9.0	.	.	.	.
O=C1/C(=C/c2ccc(Br)o2)SC(=S)N1Cc1ccccc1	.	56.0*	.	.	.	.
Cc1ccc(C(=O)Nc2cccc(NC(=O)c3ccc(C)c(C)c3)c2)cc1	.	2.6	.	.	.	.
O=C1NN(c2ccccc2)C(=O)/C1=C/c1ccc([N+](=O)[O-])o1	.	102.7*	.	.	.	.
Cc1ccc(NC(=O)N(Cc2ccccc2)C(C)C2CC2)cc1 (stereo not drawn)	.	102.4*	.	.	.	.
CCOc1ccc(N2C(=O)/C(=C/c3ccc(-c4cc([N+](=O)[O-])ccc4Cl)o3)C(=O)NC2=S)cc1	.	10.2	.	.	.	.
O=C(c1ccco1)N1C(=O)c2cccc3cccc1c23	14.5	9.2	25.4*	4.2	4.6	i
O=C(Nc1ccc(O)c(-c2nc3ccccc3o2)c1)c1ccc(-c2ccc(Cl)cc2)o1	.	-16.6	.	.	.	.
O=C(c1ccc(N2CCN(C(=O)c3ccccc3Br)CC2)cc1)c1cccc(F)c1	.	102.2*	.	.	.	.
O=C(O)CCN1C(=O)/C(=C/c2cn(-c3ccccc3)nc2-c2ccc(Br)cc2)SC1=S	.	101.3*	.	.	.	.
Cc1ccc(N=C2NC(=O)/C(=C/c3ccccc3F)S2)cc1	.	92.1*	.	.	.	.
CCOc1ccc(/C=N/Nc2nc(-c3ccc(C)cc3)nc3ccccc23)c(O)c1	.	7.3	.	.	.	.
O=C(O)c1cc(N2C(=O)C=CC2=O)ccc1Cl	.	50.2*	.	.	.	.
O=C(O)CCCN1C(=O)/C(=C\c2ccc(-c3ccc(Br)cc3)o2)SC1=S	.	94.3*	.	.	.	.
CCOC(=O)c1cnc(-c2ccccc2)nc1Nc1ccccc1	.	-8.9	.	.	.	.
CCOC(=O)N1CC=C2C(C#N)=C(N)C(C#N)(C#N)[C@H](c3ccc(OC(C)C)c(OCC)c3)[C@H]2C1	-7.8	-7.9	-7.3	2.7	3.8	i
COc1ccc(NC(=S)NC(=O)C23CC4CC(CC(C4)C2)C3)cc1	.	-29.0	.	.	.	.
C=CCOc1ccc(/C=c2/sc3n(c2=O)C(c2ccc(OC)c(OC)c2)C(C(=O)OC)=C(C)N=3)cc1 (stereo not drawn)	.	1.9	.	.	.	.
Cc1cc(C)c2nc3s/c(=C/c4cccn4-c4ccc([N+](=O)[O-])cc4)c(=O)n3c2c1	.	84.7*	.	.	.	.
CCOC(=O)c1c(N2CCOCC2)c2ccccc2[nH]c1=O	.	3.1	.	.	.	.
O=c1oc(-c2cccnc2)nc2ccccc12	56.3*	4.2	14.6	3.0	2.0	i
CCOc1ccc(-c2cc(C)n3nc(C(=O)Nc4ccc(C(C)=O)cc4)cc3n2)cc1	.	94.0*	.	.	.	.
CCOc1ccc2[nH]c3c(N4CCN(c5ccccn5)CC4)ncnc3c2c1	11.4	8.2	69.0*	1.1	1.1	i
COc1ccc(CNC(=O)CN(CCc2ccccc2)S(=O)(=O)c2ccc(OC)cc2)cc1	.	-4.2	.	.	.	.
Brc1cccc(/C=N\N2CCN(c3ccccc3)CC2)c1	.	1.2	.	.	.	.
O=C(N=Nc1c(O)[nH]c2ccc([N+](=O)[O-])cc12)c1ccc2c(c1)OCO2	.	102.1*	.	.	.	.
COc1ccccc1/C=C1/SC(=Nc2ccc(F)cc2)NC1=O	.	1.0	.	.	.	.
O=C(NC(=S)Nc1cc([N+](=O)[O-])cc(Cl)c1O)c1cccnc1	.	102.6*	.	.	.	.
